Results filed as inconclusive are left out. The source made the active and inactive calls. Calls follow the shape of the dose curve; as a rule, active = well fitted inhibition curve with a large enough effect; inconclusive = small, poorly fitted or top-dose-only effect; inactive = no such curve, though single readings can be large or run the other way. Starred links: 1 amine or outer side, 2 acyl side, 3 side chain; linkers in the order of their positions; H or OH if unused. Positions of bridges follow the written chain, without caps; N, C: chain ends. Non-standard residues stand in square brackets, D forms with d. Residues, ends and D or L forms follow the SMILES beside them. Chains are numbered I, II in the order given. Actinocin(9to1) = Cc1c2oc3c(C)ccc(C(=O)[*:1])c3nc-2c(C(=O)[*:2])c(N)c1=O; NMeV = CN[CH](C(=O)O)C(C)C; Sar = CNCC(=O)O
Potency is read from the fitted curve at half-maximal effect.

The assay can be described thus: qHTS Screen of the MIPE 4.0 Collection Against Ewings Sarcoma (TC32) (AID 1259256). Also: nearly all actives have a fitted effect of over 45% in size. Particulars: TC32 Ewing sarcoma viability, CellTiter-Glo, 48 h; series mostly up to 45.8 µM. The text has this:
There is a large unmet medical need for treatments for Ewing sarcoma, a pediatric sarcoma. We sought to identify compounds that inhibited Ewing sarcoma cells in vitro with the goal to then test promising drugs in two drug combinations in vitro to look for synergistic drug combinations. Promising combinations would then proceed to additional validation, including in vivo testing.
Using the NCATS developed oncology compound library called the Mechanism of Interrogation Plate (MIPE), four Ewing sarcoma cell lines were evaluated (TC32, TC71, RDES, EW8). Compounds, in a 12-point titration series, were incubated with cells for 48 hours and the read out was cell viability (CellTiter-Glo from Promega). These initial experiments were used to select appropriate concentrations of each single agent for subsequent two-drug matrix combinations such that the concentrations in the matrices would span both activity and non-activity.
Cells, in the log phase of growth, were seeded in 5 uL of RPMI plus 5% FBS, […] L-glutamine, 100 U/ml penicillin and 100 ug/ml streptomycin into 1536-well solid-bottom white tissue culture treated Greiner Bio One Plates (789173-F) using a MultiDrop Combi (Thermofisher Scientific) dispenser and a small sterile cassette. One column was media alone to be used as a :"no cells" control. The plates were then covered with sterilized stainless steel gasketed lids from Kalypsys. After allowing cells to attach for 4 hours, 23 nL of test compound or control (negative control DMSO and positive control 9.2 uM Bortezomib-final) were added from a 1536-well polypropylene compound source plate to each well using a 1536 head pin tool from Kalypsys. Cells were then incubated for 48 hours at 37C, 95% relative humidity and 5% CO2. After 48 hours, plates were removed from the incubator and 3 uL of CellTiter-Glo (Promega) was added using an Aurora Flying Reagent Dispenser Bioraptor. Plates were incubated at room temperature for 10 minutes prior to reading the luminescence on the Viewlux (PerkinElmer). The relative luciferase units are used to calculate the percent activity using the activity of DMSO in the cells and no cells columns for normalization of no inhibition and full inhibition respectively.
(In general: In qHTS, concentration-response curves come from the screen itself.)
Regarding `C[C@@]12C(=O)OC(=O)[C@@]1(C)C1CCC2O1`, the Potency is 2.64 µM (active). Under `Nc1ccn(C[C@@H](CO)OCP(=O)(O)O)c(=O)n1` stands “inactive”; under `CC(C)C[C@H](NC(=O)CNC(=O)c1cc(Cl)ccc1Cl)B1OC(=O)CC(CC(=O)O)(C(=O)O)O1` (stereo not given in full), 0.332 µM (active); under `CCCCCCCCCCCC(CC1OC(=O)C1CCCCCC)OC(=O)C(CC(C)C)NC=O` (stereo not given), “inactive”. Next, `CC(C=CC=C(C)C=CC1=C(C)CCCC1(C)C)=CC=CC=C(C)C=CC=C(C)C=CC1=C(C)CCCC1(C)C`: 16.6 µM (active). For `O=C(Nc1nnc(-c2ccco2)o1)c1cc(-c2ccccc2)nc2ccccc12`, the Potency was 13.2 µM (active).

For `CC(=O)O[C@@]12CO[C@H]1C[C@H](O)[C@@]1(C)C(=O)[C@H](O)C3=C(C)[C@@H](OC(=O)C(O)[C@@H](NC(=O)OC(C)(C)C)c4ccccc4)C[C@@](O)([C@@H](OC(=O)c4ccccc4)[C@@H]21)C3(C)C` (stereo not given in full), the Potency entry was “inactive”. Under `Cc1[nH]c(C=C2C(=O)Nc3ccccc32)c(C)c1CCC(=O)O` stands 0.235 µM (active); under `Cc1cnn(C)c1C(=O)Nc1cc(Nc2ccc3c(C=Cc4ccccn4)n[nH]c3c2)ccc1F`, 20.9 µM (active); under `Cc1cnc(Nc2ccc(CN3CCOCC3)cc2)nc1Nc1cccc(S(=O)(=O)NC(C)(C)C)c1`, 3.32 µM (active).

For the compound `CCc1cc(C(C)=NOCc2ccc(C3CCCCC3)c(C(F)(F)F)c2)ccc1CN1CC(C(=O)O)C1`, the Potency result is “inactive”.

Consider `Nc1ccc(C(=O)Nc2cccc(-c3nc(N4CCOCC4)c4oc5ncccc5c4n3)c2)cn1`, for which the Potency is 16.6 µM (active).

For the compound `FC(F)c1nc2ccccc2n1-c1nc(N2CCOCC2)nc(N2CCOCC2)n1`, the Potency is 0.118 µM (active).

Regarding `COc1cc(N2CCC(C(N)=O)CC2)ccc1Nc1nc(N)c(Cl)c(Nc2ccccc2S(=O)(=O)C(C)C)n1`, the Potency is 6.62 µM (active). Under `c1ccc2c(Oc3nc(Nc4ccc(N5CCOCC5)cc4)c4ncn(C5CCCCC5)c4n3)cccc2c1` stands “inactive”; under `COC(=O)C=CC(=O)OC`, 14.8 µM (active); under `Oc1cc2c(cc1O)C1c3ccc(O)c(O)c3OCC1(O)C2` (stereo not given), “inactive”. Next, `CN(C)CCN1C(=O)c2cccc3cc(N)cc(c23)C1=O`: “inactive”. Next, `CC(C=CC(=O)NO)=C[C@@H](C)C(=O)c1ccc(N(C)C)cc1`: 0.332 µM (active); `Nc1ncn([C@@H]2O[C@H](CO)[C@@H](O)[C@@H]2O)c(=O)n1`: 4.69 µM (active); `O=C(c1ccc(F)cc1)N1CCC[C@H](c2nc(-c3ccc(F)cc3)no2)C1`: “inactive”.

For `N#Cc1c(NC(=O)c2cccc3ccccc23)sc2c1CCCC2`, the Potency is 0.235 µM (active). Next, `C=CC(=O)Nc1cc(NC(=O)c2ccc(C)c(NC(=O)c3ccno3)c2)cc(C(F)(F)F)c1`: 23.5 µM (active).

For the compound `CC(C)c1cnn2c(NCc3ccccc3)cc(NCCCCCCN)nc12`, the Potency is 13.2 µM (active).

For the compound `CN1[C@H]2CC(OC(=O)[C@@H](CO)c3ccccc3)C[C@H]1[C@H]1O[C@H]12` (stereo not given in full), the Potency entry was “inactive”. Under `Cc1ccc2nc(NCCN)c3ncc(C)n3c2c1` stands 4.69 µM (active). For `CCCc1nc(C(C)(C)O)c(C(=O)O)n1Cc1ccc(-c2ccccc2-c2nn[nH]n2)cc1`, the Potency result is “inactive”. Next, `C[C@H]1[C@@H](OC(=O)CCC(=O)O)O[C@@H]2O[C@@]3(C)CC[C@@H]4[C@H](C)CC[C@@H]1[C@@]24OO3`: 9.35 µM (active); `CCOC(=O)C1=C(C)NC(=S)NC1c1cccc(O)c1` (stereo not given): “inactive”; `c1cncc(CN2CCC(n3ncc4c(N5CCOCC5)nc(-c5ccc6[nH]ccc6c5)nc43)CC2)c1`: 5.9 µM (active). Next, `CCCCC(=O)O[C@]1(C(=O)CO)[C@@H](C)C[C@H]2[C@@H]3CCC4=CC(=O)C=C[C@]4(C)[C@@]3(F)[C@@H](O)C[C@@]21C`: “inactive”. Next, `COC(=O)C1C2CC3c4[nH]c5cc(OC)ccc5c4CCN3CC2CC(OC(=O)c2cc(OC)c(OC)c(OC)c2)C1OC` (stereo not given): 2.35 µM (active); `Nc1nc2c(c(=O)[nH]1)N(C=O)[C@H](CNc1ccc(C(=O)N[C@@H](CCC(=O)O)C(=O)O)cc1)CN2`: “inactive”; `CCOC(=O)[C@@H](N)Cc1ccc(-c2cc(O[C@H](c3ccc(Cl)cc3-n3ccc(C)n3)C(F)(F)F)nc(N)n2)cc1`: 20.9 µM (active). Regarding `Cc1c2oc3c(C)ccc(C(=O)NC4C(=O)NC(C(C)C)C(=O)N5CCCC5C(=O)N(C)CC(=O)N(C)C(C(C)C)C(=O)OC4C)c3nc-2c(C(=O)NC2C(=O)NC(C(C)C)C(=O)N3CCCC3C(=O)N(C)CC(=O)N(C)C(C(C)C)C(=O)OC2C)c(N)c1=O` (stereo not given) (I: TVP[Sar][NMeV] / II: TVP[Sar][NMeV]; ester I:1-I:C, II:1-II:C; linker I:N-II:N via Actinocin(9to1); configuration not given here), the Potency result is “inactive”. Next, `CC(C)c1cc(C(C)C)c(CC(=O)NS(=O)(=O)Oc2c(C(C)C)cccc2C(C)C)c(C(C)C)c1`: “inactive”; `O=c1[nH]c(=O)n([C@H]2C[C@@H](O)[C@@H](CO)O2)cc1F`: 0.059 µM (active). Under `N#Cc1ccc(COC[C@H]2O[C@@H](n3c(NCc4ccc(Cl)c(Cl)c4)nc4c(N)ncnc43)[C@@H](O)[C@@H]2O)cc1` stands 5.26 µM (active); under `CC(N[C@H]1CCCC[C@H]1NC(=O)c1ccc(Cl)cc1)c1cccc2ccccc12` (stereo not given in full), “inactive”.

Take `COC[C@H](NC(=O)c1cnc(C)s1)C(=O)N[C@@H](COC)C(=O)N[C@@H](Cc1ccccc1)C(=O)[C@@]1(C)CO1`: the Potency was 0.148 µM (active).

The values are drawn from PubChem BioAssay (NCATS).
